The source of these data is PubChem BioAssay (NCATS).

Several values for one entry are separate records, joined by “and”; a condition that tells them apart may be missing. Equal entries are not always repeated. Records with an inconclusive call do not appear. Activity calls are given as the source filed them. Calls follow the shape of the dose curve; as a rule, active = well fitted curve in the direction sought with a large enough effect; inconclusive = small, poorly fitted or top-dose-only effect, or another doubt; inactive = no such curve, though single readings can be large; an effect the other way counts as inactive or inconclusive.
% is scaled to controls: 0 for no effect and ±100 for the full control effect; potency is read from the fitted curve at half-maximal effect.
Also: nearly all actives have a fitted effect of over 70% in size.

One test can be described thus: Primary qHTS for inhibitors of nuclear receptor binding SET domain protein 2 (NSD2) in an isogenic RCH-ACV NSD2 p.E1099K mutant (9B) (AID 1645876). Particulars: RCH-ACV NSD2 E1099K (9B) viability, CellTiter-Glo, 72 h; series mostly up to 44.9 µM; activity change, negative = viability loss: at the top concentration. (Quantitative high-throughput screening tests each substance at several concentrations.)
In the case of `O=c1[nH]cnc2c1ncn2[C@H]1CC[C@@H](CO)O1`, the Potency entry was “inactive”.

With `COCCOc1nc(-c2ccc(Cl)c(Cl)c2)n(-c2ccc(NC(=O)CCl)cc2)n1`, the Potency was 1.48 µM (active).

`CNC1CCC(N(Cc2cccc(-c3ccncc3)c2)C(=O)c2sc3c(F)ccc(F)c3c2Cl)CC1` (centres undefined): the Potency was 8.33 µM (active) and 8.17 µM (active).

As to `O=c1cc(-c2ccccc2)oc2cc(O)cc(O)c12`, the Potency was 16.6 µM (active).

As to `Oc1ccc(C2CCN(c3ccnc4ccccc34)CC2)cc1O`, the Potency was 13.2 µM (active).

Consider `CC(C)n1cnc2c(NCCCCCCNC(=O)OC(C)(C)C)nc(NCCO)nc21`, for which the Potency was 14.8 µM (active).

`Cc1ccc(C(=O)Nc2cccc(C(F)(F)F)c2)cc1Nc1nc(-c2cccnc2)nc2c1cnn2C`: the “activity change, negative = viability loss” value was -3.08% (inactive).

Take `O=C(CCCCCCC(=O)Nc1ccccc1)NO`: the Potency was 94.4 nM (active) and 1.63 µM (active) and 662 nM (active).

A short description of a further test: Primary qHTS for inhibitors of nuclear receptor binding SET domain protein 2 (NSD2) in an RCH-ACV wild type WT cells (2C) (AID 1645877). Conditions: RCH-ACV (leukaemia line) NSD2 WT (2C) viability, CellTiter-Glo, 72 h; series mostly up to 44.9 µM; activity change, negative = cell killing: at the top concentration.
With `CC(C)(C)COc1ccc(-n2cc(C(=O)O)cn2)cc1C#N`, the “activity change, negative = cell killing” value was -58.7% (inactive).

On to `CC(=O)Nc1ccc([C@H](C)C(=O)Nc2ncc(C(C)C)s2)cc1`, for which the Potency was 2.35 µM (active).

On to `c1cc(-c2sc(-c3ccncc3)c(-c3ccncc3)c2-c2ccncc2)ccn1`, for which the “activity change, negative = cell killing” value was -10.5% (inactive).

Consider `NC(=O)c1cccc(-c2cc(Nc3ccc(OC(F)(F)F)cc3)ncn2)c1`, for which the Potency is 23 µM (active) and 13.2 µM (active).

With `CC(C)C(=O)Nc1ncc(-c2cc(C(F)F)nn2-c2c(Cl)cccc2Cl)s1`, the Potency was 23 µM (active).

In the case of `COc1ccc(-c2cc(=O)c3c(O)cc(O)cc3o2)cc1O`, the Potency is 14.8 µM (active).

Consider `CCOC(=O)C1=C(N)Oc2ccc(Br)cc2C1C(C#N)C(=O)OCC` (centres undefined), for which the Potency entry is “inactive”.

With `Clc1cc(Cl)cc(CNc2ncncc2-c2ccc3c(c2)OCO3)c1`, the Potency was 11.8 µM (active).

Turning to `COCCOC(=O)C1=C(C)NC2=C(C(=O)CC(c3ccccc3OC)C2)C1c1cccc(O)c1` (centres undefined), the Potency was 3.72 µM (active) and 3.25 µM (active).

As for `c1ccc2c(-c3cnn4cc(-c5ccc(N6CCNCC6)cc5)cnc34)ccnc2c1`, the Potency was 2.09 µM (active).

On to `COc1ncc(-c2ccc3nccc(-c4ccnnc4)c3c2)cc1NS(=O)(=O)c1ccc(F)cc1F`, for which the Potency was 1.2 nM (active) and 7.4 nM (active).

Consider `CNC(=O)c1ccc2cc(C3(O)CCn4cncc43)ccc2c1` (centres undefined), for which the “activity change, negative = cell killing” value was -1.95% (inactive).

Consider `CN[C@@H](C)C(=O)N[C@H]1CN(C(=O)CC(C)C)CC[C@H]2CC[C@@H](C(=O)NC(c3ccccc3)c3ccccc3)N2C1=O`, for which the Potency entry is “inactive”.

In the case of `OC[C@@H](O)[C@H](O)[C@H](O)[C@@H](O)CO`, the Potency result is “inactive”.

With `CC(C)[C@H](CO)Nc1nc(Nc2ccc(C(=O)O)c(Cl)c2)c2ncn(C(C)C)c2n1`, the Potency result is “inactive”.

Regarding `O=C1C(Cl)=C(NCCN2CCOCC2)C(=O)c2ncccc21`, the Potency was 3.32 µM (active).

`O=C(Nc1c(Cl)cncc1Cl)c1ccc(OC(F)F)c(OCC2CC2)c1`: the “activity change, negative = cell killing” value is -5.59% (inactive).

`CC(C)(C)c1cc(C(=O)O)c(NC(=O)Nc2ccc3[nH]ncc3c2)s1`: the Potency entry was “inactive”.

In the case of `COc1cccc([C@@H](C)NCCCc2ccccc2Cl)c1`, the Potency is 18.6 µM (active).

Turning to `CCCCCNC(=O)N1CCC(CN(Cc2ccc(Cl)cc2)Cc2ccc([N+](=O)[O-])s2)C1` (centres undefined), the “activity change, negative = cell killing” value was -15% (inactive).

Consider `CC(=O)Oc1cc2c(s1)CCN(C(C(=O)C1CC1)c1ccccc1F)C2` (centres undefined), for which the “activity change, negative = cell killing” value was -14% (inactive).

Consider `CC#CCn1c(N2CCC[C@@H](N)C2)nc2c1c(=O)n(Cc1nc(C)c3ccccc3n1)c(=O)n2C`, for which the “activity change, negative = cell killing” value is -8.11% (inactive).

Regarding `O=c1cc(-c2cccc3c2Sc2ccccc2S3)oc(N2CCOCC2)c1`, the Potency was 11.6 µM (active) and 11.8 µM (active).

For `CCOC(CN1C(=O)[C@](CC(=O)Nc2ccc(C)cc2)(NC(=O)Nc2ccc(C)cc2)c2ccccc21)OCC`, the Potency is 6.61 µM (active).

As for `O=C(NCc1ccccc1)c1csc(Nc2ccncn2)n1`, the Potency was 9.34 µM (active) and 16.3 µM (active).

As to `Cc1ccc(Nc2cc(-c3cccc(N4C(=O)c5ccccc5C4=O)c3)ncn2)cc1NS(C)(=O)=O`, the Potency was 18.6 µM (active).

Consider `C=C1C(=O)[C@@]23C(CC[C@@H]1[C@H]2O)[C@@]12CO[C@]3(O)[C@@H](O)[C@@H]1C(C)(C)CC[C@@H]2O` (some centres undefined), for which the Potency is 1.48 µM (active).

For the compound `N#Cc1ccc(NC(=O)Nc2ccccc2Br)c2n[nH]nc12`, the “activity change, negative = cell killing” value is 7.31% (inactive).

In the case of `O=c1[nH]cnc2c1ncn2[C@H]1CC[C@@H](CO)O1`, the Potency entry is “inactive”.

Regarding `COCCOc1nc(-c2ccc(Cl)c(Cl)c2)n(-c2ccc(NC(=O)CCl)cc2)n1`, the Potency was 1.32 µM (active).

For the compound `CNC1CCC(N(Cc2cccc(-c3ccncc3)c2)C(=O)c2sc3c(F)ccc(F)c3c2Cl)CC1` (centres undefined), the Potency was 7.42 µM (active) and 8.17 µM (active).

For `O=c1cc(-c2ccccc2)oc2cc(O)cc(O)c12`, the Potency was 16.6 µM (active).

Consider `Oc1ccc(C2CCN(c3ccnc4ccccc34)CC2)cc1O`, for which the Potency is 11.8 µM (active).

Consider `CC(C)n1cnc2c(NCCCCCCNC(=O)OC(C)(C)C)nc(NCCO)nc21`, for which the Potency was 16.6 µM (active).

On to `Cc1ccc(C(=O)Nc2cccc(C(F)(F)F)c2)cc1Nc1nc(-c2cccnc2)nc2c1cnn2C`, for which the “activity change, negative = cell killing” value was -2.87% (inactive).

As to `O=C(CCCCCCC(=O)Nc1ccccc1)NO`, the Potency is 106 nM (active) and 649 nM (active) and 833 nM (active).
